# Test results reported in ChEMBL document CHEMBL1961873, “Compounds: GSK PKIS; Assays: Nanosyn kinase panel” (2012).
# Assays:
# [1] = biological target: Sphingosine kinase 1 (Homo sapiens) (UniProt Q9NYA1); settings: at 1 µM;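 further: mean SPHK1 inhibition value reported from the GSK PKIS kinase panel screen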
# [2] = biological target: T1, Sphingosine kinase 2 (Homo sapiens) (UniProt Q9NRA0); settings: at 0.1 µM
# T1 sequence (whole entry): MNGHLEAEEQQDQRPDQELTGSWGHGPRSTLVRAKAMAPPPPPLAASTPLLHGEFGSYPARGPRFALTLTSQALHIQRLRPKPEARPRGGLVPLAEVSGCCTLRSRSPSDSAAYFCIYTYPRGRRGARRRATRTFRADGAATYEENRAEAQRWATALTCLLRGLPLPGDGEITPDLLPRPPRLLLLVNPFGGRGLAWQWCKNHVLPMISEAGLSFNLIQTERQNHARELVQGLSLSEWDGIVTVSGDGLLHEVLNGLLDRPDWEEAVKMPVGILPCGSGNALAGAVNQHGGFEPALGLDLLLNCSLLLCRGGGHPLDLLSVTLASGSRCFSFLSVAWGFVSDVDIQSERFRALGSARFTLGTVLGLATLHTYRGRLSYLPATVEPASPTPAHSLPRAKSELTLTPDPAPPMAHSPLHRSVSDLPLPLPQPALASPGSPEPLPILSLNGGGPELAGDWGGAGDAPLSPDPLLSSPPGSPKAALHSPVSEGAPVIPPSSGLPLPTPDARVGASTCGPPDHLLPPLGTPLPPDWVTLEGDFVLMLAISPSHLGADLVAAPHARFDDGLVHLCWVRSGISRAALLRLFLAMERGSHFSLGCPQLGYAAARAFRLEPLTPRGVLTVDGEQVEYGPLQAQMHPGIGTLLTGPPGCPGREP
# [3] = biological target: T1, Sphingosine kinase 2 (Homo sapiens); settings: at 1 µM
# [4] = biological target: Casein kinase II subunit alpha (Homo sapiens) (UniProt P68400); settings: at 0.1 µM
# [5] = biological target: Casein kinase II subunit alpha (Homo sapiens) (UniProt P68400); settings: at 1 µM
# [6] = biological target: T2, Inhibitor of nuclear factor kappa-B kinase subunit alpha (Homo sapiens) (UniProt O15111); settings: at 0.1 µM
# T2 sequence (whole entry): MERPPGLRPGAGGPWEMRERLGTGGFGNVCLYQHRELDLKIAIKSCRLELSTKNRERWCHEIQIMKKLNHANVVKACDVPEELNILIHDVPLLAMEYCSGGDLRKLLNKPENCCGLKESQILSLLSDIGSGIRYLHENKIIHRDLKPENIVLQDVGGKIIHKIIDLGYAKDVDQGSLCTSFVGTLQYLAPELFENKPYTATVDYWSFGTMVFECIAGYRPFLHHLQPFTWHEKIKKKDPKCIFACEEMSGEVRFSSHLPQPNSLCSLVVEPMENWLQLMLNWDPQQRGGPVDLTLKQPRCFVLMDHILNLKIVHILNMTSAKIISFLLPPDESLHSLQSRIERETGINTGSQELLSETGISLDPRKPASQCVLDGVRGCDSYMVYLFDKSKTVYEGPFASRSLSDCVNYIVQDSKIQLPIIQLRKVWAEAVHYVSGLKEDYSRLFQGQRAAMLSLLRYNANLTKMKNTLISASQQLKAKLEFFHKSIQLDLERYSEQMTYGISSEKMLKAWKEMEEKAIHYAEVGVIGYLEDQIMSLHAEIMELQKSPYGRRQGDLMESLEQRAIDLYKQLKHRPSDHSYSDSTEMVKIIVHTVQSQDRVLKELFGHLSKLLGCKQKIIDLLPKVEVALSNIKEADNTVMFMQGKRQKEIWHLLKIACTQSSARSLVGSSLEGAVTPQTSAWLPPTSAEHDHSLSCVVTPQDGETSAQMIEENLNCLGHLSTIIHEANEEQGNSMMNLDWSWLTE
# [7] = biological target: T2, Inhibitor of nuclear factor kappa-B kinase subunit alpha (Homo sapiens); settings: at 1 µM
# [8] = biological target: T3, Inhibitor of nuclear factor kappa-B kinase subunit beta (Homo sapiens) (UniProt O14920); settings: at 0.1 µM
# T3 sequence (whole entry): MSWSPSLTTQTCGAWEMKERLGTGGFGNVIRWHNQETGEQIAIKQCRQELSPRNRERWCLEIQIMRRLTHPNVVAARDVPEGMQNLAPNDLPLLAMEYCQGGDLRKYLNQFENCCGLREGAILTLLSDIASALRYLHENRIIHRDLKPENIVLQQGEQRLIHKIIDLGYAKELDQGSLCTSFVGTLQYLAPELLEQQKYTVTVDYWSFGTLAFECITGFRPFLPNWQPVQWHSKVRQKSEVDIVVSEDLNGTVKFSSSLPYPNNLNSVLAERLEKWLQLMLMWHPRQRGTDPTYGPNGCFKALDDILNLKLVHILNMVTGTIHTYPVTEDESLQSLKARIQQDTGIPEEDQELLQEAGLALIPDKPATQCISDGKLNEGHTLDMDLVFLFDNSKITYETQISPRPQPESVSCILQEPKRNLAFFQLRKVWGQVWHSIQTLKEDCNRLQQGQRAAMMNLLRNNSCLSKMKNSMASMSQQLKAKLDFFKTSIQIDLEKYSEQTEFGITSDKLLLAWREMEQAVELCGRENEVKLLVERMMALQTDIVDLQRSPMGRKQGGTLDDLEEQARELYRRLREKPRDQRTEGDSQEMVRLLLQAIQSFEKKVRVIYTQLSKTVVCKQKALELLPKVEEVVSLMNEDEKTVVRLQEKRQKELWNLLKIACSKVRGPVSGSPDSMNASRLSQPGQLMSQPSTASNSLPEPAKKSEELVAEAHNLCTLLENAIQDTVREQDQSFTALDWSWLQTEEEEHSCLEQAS
# [9] = biological target: T3, Inhibitor of nuclear factor kappa-B kinase subunit beta (Homo sapiens); settings: at 1 µM
# [10] = biological target: T4, Inhibitor of nuclear factor kappa-B kinase subunit epsilon (Homo sapiens) (UniProt Q14164); settings: at 0.1 µM
# T4 sequence (whole entry): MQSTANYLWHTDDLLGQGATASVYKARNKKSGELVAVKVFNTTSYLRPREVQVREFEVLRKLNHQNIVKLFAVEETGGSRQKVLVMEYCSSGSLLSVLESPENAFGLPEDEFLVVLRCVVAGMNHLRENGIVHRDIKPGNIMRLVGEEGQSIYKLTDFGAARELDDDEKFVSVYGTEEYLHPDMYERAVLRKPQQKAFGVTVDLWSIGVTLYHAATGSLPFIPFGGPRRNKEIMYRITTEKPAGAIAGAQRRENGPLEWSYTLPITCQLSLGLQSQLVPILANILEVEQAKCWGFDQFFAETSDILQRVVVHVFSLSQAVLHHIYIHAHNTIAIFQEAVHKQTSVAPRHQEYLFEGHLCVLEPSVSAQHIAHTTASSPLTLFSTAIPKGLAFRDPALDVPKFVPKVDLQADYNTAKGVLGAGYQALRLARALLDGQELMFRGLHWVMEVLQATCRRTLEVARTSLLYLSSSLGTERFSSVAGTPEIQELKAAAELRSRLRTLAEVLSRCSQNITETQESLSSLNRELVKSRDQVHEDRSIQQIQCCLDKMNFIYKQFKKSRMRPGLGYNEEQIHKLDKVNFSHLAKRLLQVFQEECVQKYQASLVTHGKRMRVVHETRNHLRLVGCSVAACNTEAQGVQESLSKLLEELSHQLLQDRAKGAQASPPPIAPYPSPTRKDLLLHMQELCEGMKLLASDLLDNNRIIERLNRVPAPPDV
# [11] = biological target: T4, Inhibitor of nuclear factor kappa-B kinase subunit epsilon (Homo sapiens); settings: at 1 µM
# [12] = biological target: T5, Serine/threonine-protein kinase Nek1 (Homo sapiens) (UniProt Q96PY6); settings: at 0.1 µM
# T5 sequence (whole entry): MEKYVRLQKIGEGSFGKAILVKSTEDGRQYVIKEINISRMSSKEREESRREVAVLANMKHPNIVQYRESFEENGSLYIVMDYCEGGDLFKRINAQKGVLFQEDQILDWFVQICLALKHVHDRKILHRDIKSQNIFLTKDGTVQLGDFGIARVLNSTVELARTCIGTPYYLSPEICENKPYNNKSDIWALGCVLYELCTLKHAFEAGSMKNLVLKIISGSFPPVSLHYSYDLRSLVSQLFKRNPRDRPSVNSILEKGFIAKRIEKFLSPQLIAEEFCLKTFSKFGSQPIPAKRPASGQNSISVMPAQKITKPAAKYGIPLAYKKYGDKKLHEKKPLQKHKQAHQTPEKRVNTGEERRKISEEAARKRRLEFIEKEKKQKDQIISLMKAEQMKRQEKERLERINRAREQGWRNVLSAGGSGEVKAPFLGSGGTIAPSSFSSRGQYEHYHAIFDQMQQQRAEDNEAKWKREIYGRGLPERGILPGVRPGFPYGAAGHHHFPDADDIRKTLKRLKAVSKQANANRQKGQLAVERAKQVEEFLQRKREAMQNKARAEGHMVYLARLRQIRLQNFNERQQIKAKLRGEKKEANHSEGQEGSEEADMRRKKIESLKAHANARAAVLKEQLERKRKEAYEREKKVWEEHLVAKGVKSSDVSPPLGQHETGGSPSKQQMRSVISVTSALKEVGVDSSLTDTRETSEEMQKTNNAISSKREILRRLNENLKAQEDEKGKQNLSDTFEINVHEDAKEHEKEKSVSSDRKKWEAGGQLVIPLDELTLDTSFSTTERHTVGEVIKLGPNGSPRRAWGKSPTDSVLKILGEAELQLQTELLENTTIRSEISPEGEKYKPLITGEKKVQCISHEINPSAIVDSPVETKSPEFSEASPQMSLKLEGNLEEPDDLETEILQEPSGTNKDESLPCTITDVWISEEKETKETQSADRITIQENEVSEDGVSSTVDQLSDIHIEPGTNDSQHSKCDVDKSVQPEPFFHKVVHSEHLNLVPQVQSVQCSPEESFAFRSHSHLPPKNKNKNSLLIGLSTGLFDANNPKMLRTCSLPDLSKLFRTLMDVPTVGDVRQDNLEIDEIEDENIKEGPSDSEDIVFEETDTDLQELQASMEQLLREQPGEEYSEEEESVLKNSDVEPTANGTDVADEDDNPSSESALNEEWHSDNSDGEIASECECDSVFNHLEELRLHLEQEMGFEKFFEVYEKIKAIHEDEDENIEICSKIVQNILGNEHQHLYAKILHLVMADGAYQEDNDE
# [13] = biological target: T5, Serine/threonine-protein kinase Nek1 (Homo sapiens); settings: at 1 µM
# [14] = biological target: T6, Serine/threonine-protein kinase Nek2 (Homo sapiens) (UniProt P51955); settings: at 0.1 µM
# T6 sequence (whole entry): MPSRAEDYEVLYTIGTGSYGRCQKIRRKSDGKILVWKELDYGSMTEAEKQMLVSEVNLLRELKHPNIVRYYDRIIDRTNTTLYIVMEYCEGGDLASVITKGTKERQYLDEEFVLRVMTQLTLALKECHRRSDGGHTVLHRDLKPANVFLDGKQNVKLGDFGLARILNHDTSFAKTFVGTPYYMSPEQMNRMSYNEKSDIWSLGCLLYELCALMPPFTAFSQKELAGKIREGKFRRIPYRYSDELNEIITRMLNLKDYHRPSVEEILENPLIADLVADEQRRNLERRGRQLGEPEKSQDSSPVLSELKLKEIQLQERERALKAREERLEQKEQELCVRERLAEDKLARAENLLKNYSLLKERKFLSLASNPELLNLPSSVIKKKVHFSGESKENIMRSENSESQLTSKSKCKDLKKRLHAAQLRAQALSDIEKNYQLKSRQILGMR
# [15] = biological target: T6, Serine/threonine-protein kinase Nek2 (Homo sapiens); settings: at 1 µM
# [16] = biological target: Serine/threonine-protein kinase Nek6 (Homo sapiens) (UniProt Q9HC98); settings: at 0.1 µM
# [17] = biological target: Serine/threonine-protein kinase Nek6 (Homo sapiens) (UniProt Q9HC98); settings: at 1 µM
# [18] = biological target: Serine/threonine-protein kinase Nek7 (Homo sapiens) (UniProt Q8TDX7); settings: at 0.1 µM
# [19] = biological target: Serine/threonine-protein kinase Nek7 (Homo sapiens) (UniProt Q8TDX7); settings: at 1 µM
# [20] = biological target: T7, Serine/threonine-protein kinase Nek9 (Homo sapiens) (UniProt Q8TD19); settings: at 0.1 µM;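 further: reported value is the mean percent inhibition of NEK9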
# T7 sequence (whole entry): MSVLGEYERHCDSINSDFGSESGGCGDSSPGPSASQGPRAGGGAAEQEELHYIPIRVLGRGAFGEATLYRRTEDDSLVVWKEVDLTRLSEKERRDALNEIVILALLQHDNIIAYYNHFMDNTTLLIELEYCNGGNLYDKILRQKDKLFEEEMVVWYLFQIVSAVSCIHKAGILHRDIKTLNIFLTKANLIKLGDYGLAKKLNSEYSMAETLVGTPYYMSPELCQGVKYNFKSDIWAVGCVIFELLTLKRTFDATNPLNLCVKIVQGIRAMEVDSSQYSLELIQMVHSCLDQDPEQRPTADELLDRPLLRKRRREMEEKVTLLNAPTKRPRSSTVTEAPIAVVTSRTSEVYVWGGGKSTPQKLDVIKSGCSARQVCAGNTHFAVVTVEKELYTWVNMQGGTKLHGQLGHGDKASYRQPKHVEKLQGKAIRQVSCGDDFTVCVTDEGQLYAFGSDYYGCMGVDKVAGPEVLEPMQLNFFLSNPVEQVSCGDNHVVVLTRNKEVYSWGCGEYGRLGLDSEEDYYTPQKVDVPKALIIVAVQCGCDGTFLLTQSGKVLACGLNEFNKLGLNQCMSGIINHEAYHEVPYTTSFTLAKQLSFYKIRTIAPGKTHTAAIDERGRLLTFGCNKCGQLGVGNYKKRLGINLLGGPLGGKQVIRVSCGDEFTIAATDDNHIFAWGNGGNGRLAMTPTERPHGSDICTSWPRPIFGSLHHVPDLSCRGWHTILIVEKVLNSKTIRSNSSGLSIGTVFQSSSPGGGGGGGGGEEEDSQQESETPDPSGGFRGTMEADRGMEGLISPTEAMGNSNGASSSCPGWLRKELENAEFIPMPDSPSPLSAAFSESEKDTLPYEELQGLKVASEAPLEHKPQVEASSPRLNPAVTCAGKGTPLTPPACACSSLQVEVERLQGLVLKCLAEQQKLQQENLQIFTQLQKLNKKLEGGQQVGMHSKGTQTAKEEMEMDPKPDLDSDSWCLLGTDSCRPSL
# Sequence of Casein kinase II subunit alpha (Homo sapiens) (P68400 whole entry, looked up): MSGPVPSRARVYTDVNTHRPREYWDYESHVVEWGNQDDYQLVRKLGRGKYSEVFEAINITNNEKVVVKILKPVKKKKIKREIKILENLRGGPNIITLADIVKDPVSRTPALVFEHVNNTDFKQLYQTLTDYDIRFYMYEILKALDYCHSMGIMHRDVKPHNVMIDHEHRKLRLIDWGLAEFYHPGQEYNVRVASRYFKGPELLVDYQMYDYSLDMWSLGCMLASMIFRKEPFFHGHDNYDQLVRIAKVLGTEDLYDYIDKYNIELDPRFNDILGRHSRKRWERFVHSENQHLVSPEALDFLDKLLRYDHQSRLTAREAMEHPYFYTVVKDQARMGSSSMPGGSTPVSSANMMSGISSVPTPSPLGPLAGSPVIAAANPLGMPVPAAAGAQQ
# Sequence of Serine/threonine-protein kinase Nek7 (Homo sapiens) (Q8TDX7 whole entry, looked up): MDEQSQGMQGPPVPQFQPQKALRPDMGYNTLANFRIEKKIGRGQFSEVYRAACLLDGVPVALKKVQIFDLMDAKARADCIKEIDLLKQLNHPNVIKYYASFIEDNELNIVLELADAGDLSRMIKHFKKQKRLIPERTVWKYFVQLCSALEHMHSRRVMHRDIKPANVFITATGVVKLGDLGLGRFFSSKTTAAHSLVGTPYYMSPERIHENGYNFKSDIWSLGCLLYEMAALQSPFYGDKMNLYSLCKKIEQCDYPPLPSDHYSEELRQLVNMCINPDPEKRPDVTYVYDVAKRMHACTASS
# Sequence of Serine/threonine-protein kinase Nek6 (Homo sapiens) (Q9HC98 whole entry): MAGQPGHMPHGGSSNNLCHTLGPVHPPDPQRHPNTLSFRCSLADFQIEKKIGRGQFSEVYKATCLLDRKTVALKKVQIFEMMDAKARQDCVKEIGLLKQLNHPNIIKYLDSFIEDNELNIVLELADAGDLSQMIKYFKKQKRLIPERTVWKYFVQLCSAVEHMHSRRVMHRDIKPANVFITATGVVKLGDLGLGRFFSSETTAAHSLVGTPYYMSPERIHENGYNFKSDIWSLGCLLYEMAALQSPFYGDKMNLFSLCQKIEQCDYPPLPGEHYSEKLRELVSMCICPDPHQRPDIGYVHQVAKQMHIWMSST
# Sequence of Sphingosine kinase 1 (Homo sapiens) (Q9NYA1 whole entry): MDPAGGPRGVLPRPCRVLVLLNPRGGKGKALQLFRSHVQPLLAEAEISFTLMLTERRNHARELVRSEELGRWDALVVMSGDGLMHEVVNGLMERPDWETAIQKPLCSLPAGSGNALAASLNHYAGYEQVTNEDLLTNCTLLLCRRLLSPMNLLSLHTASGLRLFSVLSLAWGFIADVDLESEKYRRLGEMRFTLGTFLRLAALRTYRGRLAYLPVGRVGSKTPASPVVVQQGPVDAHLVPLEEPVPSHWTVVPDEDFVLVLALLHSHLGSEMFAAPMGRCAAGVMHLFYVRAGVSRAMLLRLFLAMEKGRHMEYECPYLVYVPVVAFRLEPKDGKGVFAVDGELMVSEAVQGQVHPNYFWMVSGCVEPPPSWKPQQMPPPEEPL
smiles,measurement,setting,value
CC(C)c1ccc(Nc2nccc(-c3cnn4ncccc34)n2)cc1,inhibition,[1],7.28%
same,inhibition,[2],0.26%
same,inhibition,[3],-0.48%
same,inhibition,[4],10.7%
same,inhibition,[5],43.4%
same,inhibition,[6],18.7%
same,inhibition,[7],64.1%
same,inhibition,[8],7.7%
same,inhibition,[9],23%
same,inhibition,[10],4.12%
same,inhibition,[11],7.95%
same,inhibition,[12],3.1%
same,inhibition,[13],13.5%
same,inhibition,[14],3.86%
same,inhibition,[15],8.45%
same,inhibition,[16],1.7%
same,inhibition,[17],3.3%
same,inhibition,[18],3.35%
same,inhibition,[19],4.87%
same,inhibition,[20],11.3%
